The results in this text go back to PubChem BioAssay (NCI).

This is part of a sample that, as a whole, favours compounds with a hit. Of some 83,000 tested, about 20% had one in any assay.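 Assay: single dose, 48 h. Readout: percent growth (0 = no net growth; negative = cell death). Active: <10.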 Activity calls are given as the source filed them.

The subject of the assay is DU-145 prostate. The assay is described as follows: NCI-60 one-dose screen, 48 h (100 = growth as untreated, 0 = no growth, -100 = all killed). Particulars: 10 µM unless noted.
In the case of `C=C(C)[C@@H]1CC[C@]2(C(=O)NCCNCCN)CC[C@]3(C)[C@H](CC[C@@H]4[C@@]5(C)C/C(=C/c6ccncc6)C(=O)C(C)(C)[C@@H]5CC[C@]43C)[C@@H]12`, the growth was 106% (inactive).
With `CS(=O)(=O)C1=CN(CCO)C(=O)N2CCCN=C12` the figure was 105% (inactive); with `Cc1ccc(Sc2nnc(/N=C3\C(=O)Nc4ccccc43)s2)cc1`, 114% (inactive); with `CCOc1nc(-c2ccccc2)cc2c(O)c(C(=O)NN)[nH]c(=O)c12`, 120% (inactive).
For the compound `O=C1Nc2ccc(Br)cc2/C1=N/c1n[nH]c(=S)s1`, the growth is 106% (inactive).
For the compound `CCCCCCCCCCCCCCCC(N)c1ccccc1` (stereo not drawn), the growth is -62.9% (active).
Then `CCc1n(Cc2ccc3ccccc3c2)cc[n+]1Cc1ccc2ccccc2c1`, with 23.8% (inactive); and `Cc1ccc(-c2nc(N3CCNCC3)c3oc(-c4ccccc4)nc3n2)cc1`, with -93.1% (active).
As for `O=C(OCc1ccc2cccc(O)c2n1)N1CCN(C(=O)c2cc3cc(F)ccc3[nH]2)CC1`, the growth was -83.9% (active).
As for `CN1CCN(Cc2ccc(NC(=O)c3cncc(C#Cc4cnc(N)c5ccccc45)c3)cc2C(F)(F)F)CC1`, the growth was -97.6% (active).
As for `CO/N=C(/C)c1ccc(NC(=O)CSc2nnc(-c3ccncc3)n2-c2ccccc2)cc1`, the growth is 52% (inactive).
As for `CC(=O)OC[C@]12CCC(C)(C)C[C@H]1[C@@]1(O)[C@H](O)C[C@@H]3[C@@]4(C)CCCNC(C)(C)[C@@H]4CC[C@@]3(C)[C@]1(C)CC2`, the growth was 111% (inactive).
Turning to `COc1cc(-n2cc(-c3cc(O)c(C/C=C(\C)CCC=C(C)C)c(O)c3)nn2)cc2c1O[C@]1(C)CC[C@@H](O)C(C)(C)[C@H]1C2`, the growth was 30.6% (inactive).
